Measurements as given in PubChem BioAssay AID602233 (National Center for Advancing Translational Sciences (NCATS), 2012).
Hit rate of the full screen: of about 380,000 compounds, about 170 (0.045%) were called active. This is one part of a sample in which actives are shown more often than they occur. Unmarked numbers belong to inactive results. The call rests on the fitted dose curve; in most records, active means well fitted inhibition curve with a large enough effect; inconclusive means small, poorly fitted or top-dose-only effect; inactive means no such curve, though single readings can be large or run the other way.

biological target: Phosphoglycerate kinase, glycosomal (Trypanosoma brucei brucei) (UniProt P07378); assay: qHTS Assay to Find Inhibitors of Phosphoglycerate Kinase; conditions: PGK/GAPDH coupled, Kinase-Glo luminescence, 60 min; series mostly up to 57.5 µM; activity change, negative = inhibition: at the top concentration; further: nearly all actives have a fitted effect of over 60% in size
Sequence (P07378 whole entry, looked up): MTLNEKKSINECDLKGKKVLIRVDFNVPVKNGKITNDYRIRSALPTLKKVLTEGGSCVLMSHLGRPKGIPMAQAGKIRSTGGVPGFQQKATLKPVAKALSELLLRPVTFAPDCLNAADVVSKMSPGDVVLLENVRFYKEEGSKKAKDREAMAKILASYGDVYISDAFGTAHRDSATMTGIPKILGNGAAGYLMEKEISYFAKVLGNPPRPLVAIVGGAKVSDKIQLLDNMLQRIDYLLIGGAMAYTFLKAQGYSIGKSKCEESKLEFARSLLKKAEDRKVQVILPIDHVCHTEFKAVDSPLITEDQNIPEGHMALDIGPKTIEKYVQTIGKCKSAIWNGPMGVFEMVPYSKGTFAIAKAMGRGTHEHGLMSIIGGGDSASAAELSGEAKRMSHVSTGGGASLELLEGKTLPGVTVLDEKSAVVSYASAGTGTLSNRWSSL
From the text: Several species of the Trypanosomatidae family of parasitic protozoans cause a spectrum of diseases throughout the tropical and subtropical world. Sleeping sickness, caused by two subspecies of Trypanosoma brucei, is endemic to areas of sub-Saharan Africa, while Chagas disease, a manifestation of Trypanosoma cruzi infection, is prevalent throughout Central and South America. In addition, many species of Leishmania are responsible for a range of cutaneous and visceral diseases, causing ulcers, destructive lesions and kalaazar, a lethal infection of the viscera. Collectively, these organisms infect 30 million people worldwide (~500 million live in endemic areas), and account for ~130,000 deaths annually. Given their debilitating and prevalent nature, trypanosomatid parasites impose a heavy medical, economic and social burden on entire populations, primarily in the developing world. The problem is further exacerbated by the fact that existing treatments have progressed little in the past 50 years, and current drugs show high toxicity and poor efficacy. […] Blood-stream stages of T. brucei are entirely dependent on glycolysis as a source of ATP, and the tricarboxylic acid cycle and oxidative phosphorylation are both repressed. Glycolysis in axenically cultured T. cruzi, representing the intracellular pathogenic stage, is also essential for these parasites. […] Previous studies have shown that the glycolytic enzyme, phosphoglycerate kinase (PGK), is a viable target for drugs to kill these parasites. […] NIH Molecular Libraries Probe Production Network [MLPCN] NIH Chemical Genomics Center [NCGC] MLPCN Grant: R03 MH093212 PI Name: Malcolm Walkinshaw, University of Edinburgh
3ul of substrate/PGK buffer (columns 1,2,5-48) are dispensed into Greiner white solid bottom 1536-well assay plates; columns 3-4 receive only TEA buffer as 0x PGK controls. Compounds are then transferred via Kalypsys pin tool equipped with 1536-pin array (10nl slotted pins, V&P Scientific, San Diego, CA). Following addition of compound, 1ul of GAPDH (100nM final concentration, all columns) is added to initiate the reaction (this upstream coupling enzyme is necessary for in-well production of PGK substrate, 1,3-bisphosphoglycerate (1,3-BPG), which is unstable and not commercially available). The plates are then incubated at room temperature for 60 minutes. Kinase-Glo Plus reagent is added (2ul) and plates incubated for 10 minutes, before being transferred to a ViewLux high-throughput CCD imager (PerkinElmer) wherein single end-point measurements of luminescence are acquired using a clear filter. All reagents are diluted in an assay buffer consisting of 100mM TEA (pH 7.6), 5mM MgCl2 and 0.01% Tween-20.
Potency means the concentration at half of the fitted maximal effect.

SMILES	activity change, negative = inhibition [%]	Potency
COc1ccc(N2C(=O)/C(=C/c3ccco3)C(=O)NC2=S)cc1	–	12.6 µM (active)
N[C@@H](Cc1c[nH]c2ccccc12)c1nnc(SCc2c(F)cccc2Cl)o1	-1.8	–
O=C1NC(=O)N(Cc2ccco2)C(=O)/C1=C\c1ccc(-c2ccc(F)cc2)o1	-16.2	–
c1ccc(C2NCc3ccccc3-n3cccc32)cc1 (stereo not given)	-1.24	–
COc1cccc(N2C(=O)NC(=O)/C(=C\c3ccc([N+](=O)[O-])s3)C2=O)c1	-20	–
